Consider seven compounds from PubChem BioAssay (NCI).

Compounds without any hit were thinned out: in the full panel of roughly 83,000, 20% have a hit.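 In brief: 96-well plates, 48 h treatment, single concentration, percent growth endpoint.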 Unmarked numbers belong to inactive results. Activity calls are given as the source filed them. The calls were made as follows: active = growth percent below 10; inactive = the rest.

Common to all, as to assay: NCI-60 one-dose screen, 48 h (100 = growth as untreated, 0 = no growth, -100 = all killed)
Holding throughout (settings): 10 µM unless noted

The test system of assay [1] is SK-MEL-2 melanoma.
Assay [2] deals with EKVX NSCLC.
The test system of assay [3] is SN12C renal.
In assay [4] the test system is UO-31 renal.
Assay [5] has as its system TK-10 renal.
Assay [6] has as its system ACHN renal.
Assay [7] concerns CAKI-1 renal.
For assay [8], the system named is A498 renal.
Assay [9] deals with CCRF-CEM leukemia.
Assay [10] has as its system MOLT-4 leukemia.
In assay [11] the test system is SR leukemia.
In assay [12] the test system is RPMI-8226 leukemia.
Assay [13] has as its system OVCAR-8 ovarian.
The test system of assay [14] is OVCAR-5 ovarian.
For assay [15], the system named is OVCAR-4 ovarian.
Assay [16] concerns SK-OV-3 ovarian.
Assay [17] has as its system IGROV1 ovarian.
For assay [18], the system named is OVCAR-3 ovarian.
In assay [19] the test system is HS 578T breast.
The subject of assay [20] is NCI/ADR-RES ovarian.

In the case of `C=C(C)[C@@H]1CC[C@]2(C(=O)N3CCN(C)CC3)CC[C@]3(C)[C@H](CC[C@@H]4[C@@]5(C)CC[C@H](OC(=O)c6ccccc6C(=O)O)C(C)(C)[C@@H]5CC[C@]43C)[C@@H]12`, the growth in assay [1] was 107%; in assay [2] it was 98.4%; in assay [3] it was 93.5%; in assay [4], 77.7%; in [5] it was 106%; in assay [6], 100%. Moreover, the growth in assay [7] was 83.9%; in [8], 74.9%; in [9], 97.1%; in assay [10] it was 88.7%; in [11] it was 90.5%; in assay [12], 96.7%. Besides, the growth was 104% in assay [13]; 104% in assay [14]; 99.2% in assay [15]; 104% in assay [16]; 97.9% in [17]; 110% in assay [18]. Moreover, the growth in [19] is 94.7%; in assay [20], 104%.

On to `COc1cccc(CNc2c3ccccc3nc3ccccc23)c1`, for which the growth was 67.9% in assay [1]; 51.8% in assay [2]; 37.9% in assay [3]; 27% in assay [4]; 51.7% in assay [5]; 19.1% in assay [6]. In addition, the growth was 35.7% in [7]; 3.65% (active) in assay [8]; 30.2% in [9]; 6.41% (active) in [10]; 8.36% (active) in assay [11]; 16.7% in [12]. The growth in [13] is 31.9%; in assay [14] it was 45.9%; in [15], 43.6%; in assay [16], 54.7%; in [17], 28.3%; in [18], 54.8%. Further, the growth is 55.6% in assay [19] and 37.5% in [20].

As for `COc1ccc2c(c1)c(-c1nc(-c3c[nH]c4ncccc34)cs1)cn2CCO`, the growth is 48.7% in assay [1]; 34.9% in [2]; 63.5% in [3]; 16.1% in [4]; 58.3% in assay [5]; 26.7% in assay [6]. The growth in assay [7] is 35.5%; in assay [8] it was -0.474% (active); in [9], 41.3%; in [10], 55%; in assay [11], 37.8%; in assay [12] it was 39.9%. Further, the growth is 56.2% in assay [13]; 68.2% in assay [14]; 42.1% in [15]; 30% in [16]; 43.4% in assay [17]; 78.7% in assay [18]. Moreover, the growth in assay [19] was 33.5%; in assay [20], 76%.

In the case of `COc1ccc(-c2nc(-c3cn(C)c4ncccc34)cs2)cc1`, the growth was 1.08% [100 µM] (active) in [1]; -26.4% [100 µM] (active) in [2]; 14.1% [100 µM] in assay [3]; 14.4% [100 µM] in assay [4]; -21.3% [100 µM] (active) in [5]; 8.63% [100 µM] (active) in assay [6]. Further, the growth in assay [7] was 0.0611% [100 µM] (active); in assay [8], 24.1% [100 µM]; in assay [9], 2.08% [100 µM] (active); in assay [10] it was 2.81% [100 µM] (active); in assay [11], 12.2% [100 µM]; in assay [12] it was -28.1% [100 µM] (active). Moreover, the growth is 11.5% [100 µM] in assay [13]; 28% [100 µM] in assay [14]; 1.57% [100 µM] (active) in assay [15]; -3.58% [100 µM] (active) in assay [16]; 17.9% [100 µM] in assay [17]; 17.9% [100 µM] in assay [18]. In addition, the growth was 38.8% [100 µM] in [19] and 3.69% [100 µM] (active) in assay [20].

As for `O=C(O)/C=C/C(=O)Nc1cccc(Cn2nnc3cc(Cl)c(Cl)cc32)c1`, the growth was 114% in assay [1]; 94.3% in assay [2]; 104% in [3]; 79.5% in [4]; 124% in assay [5]; 97.1% in [6]. The growth in assay [7] is 95%; in assay [8], 108%; in assay [9] it was 99.4%; in assay [10] it was 97.1%; in assay [11] it was 93.8%; in assay [12], 104%. In addition, the growth in [13] is 99.6%; in [14] it was 100%; in assay [15] it was 108%; in assay [16], 90.1%; in [17], 94.1%; in [18], 101%. Besides, the growth in assay [19] was 88%; in assay [20], 106%.

In the case of `CNC(C)[C@H]1CCC2C3CC=C4C(=O)[C@@H](NC(=O)C=C(C)C)CC[C@]4(C)C3CC[C@@]21C` (stereo not given in full), the growth in [1] is 23.8%; in [2], 24.2%; in [3] it was 17%; in assay [4] it was -35.5% (active); in [5] it was 60.1%; in [6] it was 26%. The growth in assay [7] is 3.96% (active); in assay [8], 56%; in assay [9], -20% (active); in [10], -55.8% (active); in assay [11] it was -49.7% (active); in [12], -43.7% (active). In addition, the growth in assay [13] is 42.5%; in assay [14], 66.3%; in assay [15], -13.3% (active); in [16], 46.4%; in [17] it was 9.81% (active); in assay [18] it was -14% (active). For the same compound, the results for the growth in assay [19] and in assay [20] were 10.2% and 39.1%, respectively.

Turning to `COc1ccc(/C(C)=C(/c2ccc(OCCCN(C)C)cc2)c2ccc(OC(=O)c3ccccc3)cc2)cc1`, the growth was 90.9% in assay [1]; 74.5% in assay [2]; 79.1% in [3]; 45.1% in assay [4]; 87.8% in [5]; 111% in [6]. For the same compound, the growth in [7] is 89.7%; in [8], 91.5%; in assay [9], 64.3%; in assay [10], 54.2%; in [11] it was 9.15% (active); in [12], 62.6%. Besides, the growth is 91.6% in assay [13]; 88.1% in assay [14]; 99.8% in [15]; 90.8% in assay [16]; 93.6% in assay [17]; 69.5% in [18]. The growth was 55.4% in [19] and 86.4% in assay [20].
